High-throughput results as filed in PubChem.
ClpP mod – qHTS Assay for Activators of ClpP | AID 651965, 2013 | ATP-dependent Clp protease proteolytic subunit (Bacillus subtilis (strain 168)), P80244 | Potency, µM (series often up to 57.5 µM), without a hit: at the top dose activity change, negative = active | purified B. subtilis ClpP, FRET peptide cleavage, 20 min | actives 1.9% (n = 340,000); active means well fitted falling curve with a large enough effect; inconclusive means small, poorly fitted or top-dose-only effect; inactive means no such curve, though single readings can be large or run the other way; further: the source files actives as falling curves though it sought activators and does not explain the sign; nearly all actives have a fitted effect of over 65% in size
Target sequence (P80244 whole entry, looked up): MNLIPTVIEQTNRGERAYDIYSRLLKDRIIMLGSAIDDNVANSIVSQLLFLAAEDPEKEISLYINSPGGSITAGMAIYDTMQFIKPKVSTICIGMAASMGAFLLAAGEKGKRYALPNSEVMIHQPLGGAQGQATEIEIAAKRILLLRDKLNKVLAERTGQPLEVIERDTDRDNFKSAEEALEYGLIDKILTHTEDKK
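Buffer: 100 mM Tris/HCl pH8, 100 mM KCl, 0.05% low protease BSA, 2.5% glycerol, 0.01% Tween-20. ClpP 10 microg/mL final; 20 min RT; delta FRET normalized to ADEP and DMSO controls.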
RORgamma inh – ROR gamma (mouse) transcription inhibition; P51450; Drosophila S2 Gal4-RORgamma UAS-luciferase reporter, 20 h; Potency, µM (highest dose often 53.6 µM), inactives show at the top dose activity change, negative = inhibition, hits mostly inhibitors; actives 5.4% (n = 310,000); AID 2551; further: on the % scale 0 is the no-effect control and ±100 the full control effect; nearly all actives have a fitted effect of over 60% in size
Target sequence (P51450 whole entry, looked up, the tested form may be a part): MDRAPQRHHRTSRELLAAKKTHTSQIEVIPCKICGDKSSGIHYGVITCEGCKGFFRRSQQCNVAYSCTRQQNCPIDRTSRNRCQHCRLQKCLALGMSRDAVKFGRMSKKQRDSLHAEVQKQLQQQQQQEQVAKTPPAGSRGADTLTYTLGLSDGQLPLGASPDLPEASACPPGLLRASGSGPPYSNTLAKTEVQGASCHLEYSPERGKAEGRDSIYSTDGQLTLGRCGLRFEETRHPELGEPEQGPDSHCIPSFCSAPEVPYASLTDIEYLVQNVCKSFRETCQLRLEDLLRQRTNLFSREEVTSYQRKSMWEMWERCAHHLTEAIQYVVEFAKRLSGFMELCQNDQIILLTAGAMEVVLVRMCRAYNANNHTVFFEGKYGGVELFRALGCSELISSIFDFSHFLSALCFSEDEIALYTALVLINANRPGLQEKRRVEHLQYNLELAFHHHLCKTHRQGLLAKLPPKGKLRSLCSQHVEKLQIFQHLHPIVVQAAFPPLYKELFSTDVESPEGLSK
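In this cell-based reporter format, copper sulfate (700 uM final) drives Gal4–ROR gamma fusion expression from a metallothionein promoter in Drosophila Schneider cells; compounds preincubated 1 hr, reporter read after 20 hr at ambient temperature.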
VP16 counter – counter-screen for ROR gamma inhibitors: Gal4-VP16 reporter; Drosophila S2 Gal4-VP16 UAS-luciferase, luminescence, 20 h; Potency, µM (highest dose often 53.6 µM), for the others: at the top dose activity, negative = inhibition, usual class: inhibitors; actives 3.5% (n = 310,000); AID 2546;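 further: Gal4-VP16 expression switched on by copper sulfate through the metallothionein promoter; on the % scale 0 is the no-effect control and ±100 the full control effect; nearly all actives have a fitted effect of over 50% in size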
PINK1 modulator – modulators of PINK1 expression; PINK1 immunofluorescence, high-content cytometry, 24 h; Potency, µM (top dose mostly 76.6 µM), for the others: at the highest dose activation (PINK1 increase), most hits filed as activators; actives 0.2% (n = 410,000); active means well fitted activation curve with a large enough effect; inconclusive means small, poorly fitted or top-dose-only effect; cell line not stated here; further: % of control where 0% means no effect; nearly all actives have a fitted effect of over 65% in size
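PINK1 protein level read as immunofluorescence by microplate cytometer in a fixed, stained stable cell line after 24 h exposure to five compound concentrations, with CCCP as control.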
Epigenetic derep – derepresses silenced GFP reporter in murine cells; actives 0.2% (n = 280,000); AID 1865; Potency, µM (top dose mostly 53.9 µM), for inactives: top-dose GFP activation, hits mostly activators; murine LDR cells, GFP reporter derepression, 30 h; further: % of control where 0% means no effect; nearly all actives have a fitted effect of over 60% in size
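Readout is the number of GFP-expressing murine LDR cells, counted by cytometry following washing. Cells were treated with compound for 30 h at 37 C; the stably integrated CMV-GFP locus is normally silent.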
Sfp PPTase inh – blocks B. subtilis Sfp PPTase activity; Q9F4F7; Biochemical Sfp PPTase activity, qHTS; Potency, µM, for inactives: largest response in the series, negative = inhibition, most hits filed as inhibitors; actives 3.5% (n = 310,000); AID 1490;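 further: the enzyme is Sfp with the accession as filed and its product quenches rhodamine fluorescence; 0% = enzyme reaction without inhibitor and -100% = no enzyme wells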
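Compounds were incubated with enzyme (final 15 nM) for 15 min at room temperature before substrate addition started the reaction. Fluorescence at 525 nm excitation, 598 nm emission was recorded immediately and after 30 minutes.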
* = called active by the depositor; ? = inconclusive; . = no result shown; [ ] = dose if it differs, or a comment. Compounds with a hit are over-represented: about 8.1% of the library has one in this group of screens. Unless noted, the call rests on the fitted dose curve; in most records, active means well fitted curve in the direction sought with a large enough effect; inconclusive means small, poorly fitted or top-dose-only effect, or another doubt; inactive means no such curve, though single readings can be large; an effect the other way counts as inactive or inconclusive. Potency means the concentration at half of the fitted maximal effect.

SMILES	ClpP mod	RORgamma inh	VP16 counter	PINK1 modulator	Epigenetic derep	Sfp PPTase inh
CCOc1c(C)cc(-c2ncccc2O)cc1C	28.2µM*	35.7%	-8.3%	41.1%[38.3 µM]	-2.6%	2.9%
COc1ccc(OCc2cc(C(=O)NC(C)Cc3cnccn3)no2)c(Cl)c1 (stereo not drawn)	0.2%	33.6%	?	5.7%	.	17.6%
O=C(O)CCCNc1cc(N2CCN(C(=O)c3ccco3)CC2)c2noc3c2c1C(=O)c1ccccc1-3	0.5%	?	-13.8%	?	.	-3.3%
Nc1c(-c2cccs2)cnc2c(-c3ccc(F)cc3)cnn12	.	?	-20.0%	2.9%	.	17.8%
COc1ccc(-n2c(Cc3ccccc3)nnc2SCc2ccc([N+](=O)[O-])cc2)cc1	0.9%	42.9%	-7.8%	-1.5%	-1.1%	-15.3%
CCCCCCC/C=C/C1=CC2(C)CC1(C)C(CCCCCCC)CC2=O (stereo not drawn)	.	-8.8%[10 µM]	-8.4%[10 µM]	.	1.1%[10.1 µM]	-7.0%
COc1ccccc1OCc1n[nH]c(=S)n1Cc1ccccc1	.	16.3%	-11.4%	1.1%	-0.1%	7.6%
Nc1ccc(N2CCCCCC2)cc1	.	?	?	.	-0.7%	8.91µM*
Cc1ccc(N=c2ssnc2Cl)cc1	0.5%	12.6µM*	?	1.1%	18.0%	12.6µM*
Cc1ccc(S(=O)(=O)Nc2cc3c(cc2C)n(C)c(=O)c(=O)n3C)c(C)c1	-5.2%	.	.	0.7%	0.0%	.
CCOc1ccc(CCNC(=O)CCCn2c(=O)c3cccn3c3cccnc32)cc1	4.5%	.	.	1.2%	-2.9%	.
COc1ccc(OC)c(N/C(=N/C(=S)Nc2ccccc2)Nc2nc(C)cc(C)n2)c1	-1.7%	?	0.708µM*	4.2%	?	-24.6%
CC(=O)N(C1=C(N2CCOCC2)C(=O)c2ccccc2C1=O)c1ccc(C(=O)O)cc1	-3.2%	?	11.2µM*	0.7%	-1.4%	-11.9%
COc1ccc(C/C(N)=N/OC(=O)C(c2ccccc2)c2ccccc2)cc1OC	-1.1%	24.4%	?	.	-0.9%	-13.0%
Cc1ccc(NC(=O)CC(=O)c2ccc([N+](=O)[O-])cc2)cc1S(=O)(=O)Nc1cccc(Cl)c1	-0.6%	?	-25.9%	31.6µM*	0.0%	25.3%
Cc1nc2sc(C(c3ccco3)N3CCN(c4ccc(F)cc4)CC3)c(O)n2n1 (stereo not drawn)	0.0%	-12.8%	-21.1%	1.1%	-1.4%	44.7µM*
CCN(C(=N)N=C(N)N)c1ccccc1	1.1%	25.0%	-0.9%	-0.6%	-0.4%	14.8%
CCOc1ccc(C(=O)Nc2nnc(C(C)C)s2)cc1OCC	-11.0%	0.5%	-1.8%	1.1%	-2.7%	89.1µM*
Cc1ccn2c(-c3csc(NCc4ccco4)n3)c(C)nc2c1	-8.3%	12.6µM*	?	1.2%	-0.8%	?
Cc1ccc(C(=O)N(Cc2cc3ccc(F)cc3nc2N2CCC(O)CC2)CC2CCCO2)cc1 (stereo not drawn)	.	.	.	-0.3%	.	.
CC(=O)N/N=C(\N)c1nonc1N	-3.5%	-1.7%	6.2%	-1.0%	12.2%	89.1µM*
COc1cc(/C=N/N=C2/NC(=O)C(Cc3ccc(F)cc3)S2)ccc1O (stereo not drawn)	.	12.6µM*	?	4.6%	0.9%	-25.1%
CNC(=S)N1CCn2cccc2C1c1ccc(F)cc1 (stereo not drawn)	0.8%	?	-9.3%	1.1%	-4.4%	56.2µM*
COc1ccc(OC)c(NC(=O)CSc2n[nH]c(-c3ccccc3Cl)n2)c1	-0.4%	.	.	-0.5%	-1.4%	.
Cc1cc(C)cc(NC(=O)C(C)N2Cc3ccccc3C2=O)c1 (stereo not drawn)	0.9%	.	.	0.4%	-1.2%	.
SMILES	ClpP mod	RORgamma inh	VP16 counter	PINK1 modulator	Epigenetic derep	Sfp PPTase inh
COc1cc(C=Nc2ccccc2C(=O)Nc2ccccc2)cc(OC)c1OC	25.1µM*	-1.4%	-17.7%	0.4%	0.0%	16.1%
CCN(C(=O)COC(=O)Cc1coc2cc(C)ccc12)c1c(N)n(Cc2ccccc2)c(=O)[nH]c1=O	-0.9%	.	.	-2.5%	.	.
COc1ccc(CC(=O)N/N=C/c2ccc(-c3cccc(C(=O)O)c3)o2)cc1OC	-29.3%	-21.8%	13.4%	0.6%	0.1%	14.1µM*
Cc1oc2cc(O)ccc2c(=O)c1-c1ccccc1	.	10.2%	-4.5%	-1.6%	3.4%	16.2%
Cc1cccc(NC(=S)NCCc2c[nH]c3ccccc23)c1	1.1%	2.51µM*	1µM*	0.1%	9.1%	19.9%
O=C1C2C(c3ccccc3)=NN(c3ccccc3)C2C(=O)N1c1ccccc1 (stereo not drawn)	28.2µM*	7.8%	-5.3%	-2.8%	0.0%	7.7%
Cc1ccc(CNC(=O)c2oc3ccc(S(=O)(=O)N4CCCC(C)C4)cc3c2C)cc1 (stereo not drawn)	-3.2%	.	.	-0.1%	-1.0%	.
COc1ccccc1C(=O)NNC(=S)NC(=O)c1ccco1	-0.8%	15.8µM*	?	2.0%	-0.9%	-6.0%
COc1cc(/C=N/N2CCN(c3ccccc3OC)CC2)ccc1OC(C)=O	28.2µM*	2.3%	-0.9%	-0.5%	.	18.8%
COc1cc2c(OC)cccc2cc1C(=O)O	15.8µM*	3.8%	-2.6%	1.1%[38.3 µM]	0.0%	-0.1%
O=[N+]([O-])c1cc(-c2nc(-c3ccccc3)no2)ccc1N1CCOCC1	0.6%	.	.	1.3%	-2.9%	.
Cc1ccc2[nH]c(CSc3nnc(NC(=O)COc4ccccc4Cl)s3)cc(=O)c2c1	-0.7%	.	.	2.6%	-1.9%	.
COC(=O)c1cccc(C(=O)NCc2nc(-c3ccccc3NC(C)=O)oc2C)c1	.	.	.	-0.4%	.	.
Cc1ccc(Nc2c(-c3ccccc3O)nc3cc(C)ccn23)cc1	28.2µM*	.	.	2.2%	0.7%	.
CC(=O)c1cccc(NC(=S)NC(=O)CC(C)C)c1	-1.2%	?	7.94µM*	9.9%[38.3 µM]	-1.0%	14.0%
N#CC(c1nc2ccccc2nc1N1CCCC1)S(=O)(=O)c1ccccc1 (stereo not drawn)	?	16.6%	-0.7%	1.7%	2.2%	-26.4%
CCCCCCC[n+]1ccc(C)c2ccccc21	-26.0%	.	.	.	.	.
Cc1cc(OC(C)C(=O)Nc2ccncc2)ccc1Cl (stereo not drawn)	1.8%	19.3%	11.2µM*	-1.0%	.	9.2%
O=C(Nc1nccs1)c1ccc([N+](=O)[O-])cc1	.	8.91µM*	-7.2%	-1.2%	-1.1%	9.3%
